# Data from paper PMC7862700, “An all-to-all approach to the identification of sequence-specific readers for epigenetic DNA modifications on cytosine”.
# Columns and labels:
# Assay in all cases: DAPPL (digital affinity profiling via proximity ligation, sequencing); 10 mM Tris-HCl pH 7.5, 50 mM NaCl, 1 mM DTT, 4% glycerol, room temperature, 30 min; GST-TFs on glutathione beads, 16-mer random dsDNA library, 0.1% formaldehyde crosslink after washing; high values mean tight binding
# Conditions in all cases: protein: recombinant; tags: N-terminal GST; dsDNA, one strand shown
# [1] = biological target: T1, GABPA (Homo sapiens, UniProt Q06546 1-454)
# T1 sequence: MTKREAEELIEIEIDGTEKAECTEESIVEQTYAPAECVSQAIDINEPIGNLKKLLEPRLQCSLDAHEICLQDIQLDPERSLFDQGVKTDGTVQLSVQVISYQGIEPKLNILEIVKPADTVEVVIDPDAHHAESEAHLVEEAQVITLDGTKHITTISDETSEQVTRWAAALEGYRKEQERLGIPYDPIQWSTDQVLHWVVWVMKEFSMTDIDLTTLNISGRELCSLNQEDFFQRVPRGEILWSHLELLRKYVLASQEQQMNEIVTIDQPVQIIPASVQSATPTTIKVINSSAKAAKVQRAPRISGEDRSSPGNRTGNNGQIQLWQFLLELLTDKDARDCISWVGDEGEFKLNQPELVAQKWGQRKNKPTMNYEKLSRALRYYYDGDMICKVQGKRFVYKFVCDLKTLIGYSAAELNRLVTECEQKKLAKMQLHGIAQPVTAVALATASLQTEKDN
# Outline: (§1)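 A tag-only sample was pooled with DNA-barcoded human transcription factors that had been expressed in yeast as GST fusions and captured on glutathione beads. The pools were incubated for 30 min at room temperature with 200 nmole of a random double-stranded 16-mer DNA library in Tris/NaCl/DTT/glycerol buffer, then washed, crosslinked with 0.1% formaldehyde, proximity-ligated (BsaI/T4 ligase, 1 h, 37 °C), PCR-amplified and sequenced on an Illumina NextSeq500. Binding signal is each hexamer's read frequency for a factor divided by its frequency for the tag-only sample.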
# [2] = biological target: ELF1 (Homo sapiens, UniProt P32519 1-619)
# ELF1, sequence (P32519 whole entry): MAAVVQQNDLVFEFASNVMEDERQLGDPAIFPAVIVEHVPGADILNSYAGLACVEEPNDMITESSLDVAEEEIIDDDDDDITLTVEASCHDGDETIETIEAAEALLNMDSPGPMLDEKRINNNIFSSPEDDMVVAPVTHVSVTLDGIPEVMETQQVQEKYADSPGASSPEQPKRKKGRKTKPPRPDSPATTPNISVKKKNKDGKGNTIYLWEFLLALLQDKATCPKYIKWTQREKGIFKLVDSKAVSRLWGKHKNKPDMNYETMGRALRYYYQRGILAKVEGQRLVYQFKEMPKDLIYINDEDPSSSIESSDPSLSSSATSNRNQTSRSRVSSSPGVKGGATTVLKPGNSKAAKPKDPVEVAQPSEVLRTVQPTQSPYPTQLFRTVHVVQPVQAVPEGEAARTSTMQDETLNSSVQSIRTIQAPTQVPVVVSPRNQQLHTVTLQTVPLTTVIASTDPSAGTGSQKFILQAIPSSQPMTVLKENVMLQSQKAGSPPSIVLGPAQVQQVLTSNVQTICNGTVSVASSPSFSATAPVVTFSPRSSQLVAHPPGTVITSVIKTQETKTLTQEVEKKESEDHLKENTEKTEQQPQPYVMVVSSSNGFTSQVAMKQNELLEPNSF
# Outline: as §1
# [3] = biological target: SPI1 (Homo sapiens, UniProt P17947 1-270)
# Outline: as §1
# [4] = biological target: ELF4 (Homo sapiens, UniProt Q99607 1-663)
# ELF4, sequence (Q99607 whole entry): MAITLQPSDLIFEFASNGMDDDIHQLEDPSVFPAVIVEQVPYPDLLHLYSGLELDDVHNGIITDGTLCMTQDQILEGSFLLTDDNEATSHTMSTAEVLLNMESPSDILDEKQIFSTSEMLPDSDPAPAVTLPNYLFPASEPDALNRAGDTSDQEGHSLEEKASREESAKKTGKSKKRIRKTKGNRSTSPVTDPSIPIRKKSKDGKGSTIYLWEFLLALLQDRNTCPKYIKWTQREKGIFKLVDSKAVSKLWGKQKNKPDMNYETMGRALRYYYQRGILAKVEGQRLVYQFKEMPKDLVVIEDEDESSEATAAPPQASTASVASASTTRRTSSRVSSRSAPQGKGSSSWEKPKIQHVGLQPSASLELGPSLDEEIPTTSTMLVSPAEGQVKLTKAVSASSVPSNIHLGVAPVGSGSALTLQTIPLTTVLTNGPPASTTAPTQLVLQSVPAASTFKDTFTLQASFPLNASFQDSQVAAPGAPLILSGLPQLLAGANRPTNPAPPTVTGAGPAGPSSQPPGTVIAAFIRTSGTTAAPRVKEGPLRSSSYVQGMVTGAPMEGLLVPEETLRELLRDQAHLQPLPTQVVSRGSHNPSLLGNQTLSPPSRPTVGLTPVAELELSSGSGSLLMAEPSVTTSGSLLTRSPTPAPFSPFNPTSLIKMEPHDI
# Outline: as §1
# [5] = biological target: T2, ELK4 (Homo sapiens, UniProt P28324-2 1-405)
# T2 sequence: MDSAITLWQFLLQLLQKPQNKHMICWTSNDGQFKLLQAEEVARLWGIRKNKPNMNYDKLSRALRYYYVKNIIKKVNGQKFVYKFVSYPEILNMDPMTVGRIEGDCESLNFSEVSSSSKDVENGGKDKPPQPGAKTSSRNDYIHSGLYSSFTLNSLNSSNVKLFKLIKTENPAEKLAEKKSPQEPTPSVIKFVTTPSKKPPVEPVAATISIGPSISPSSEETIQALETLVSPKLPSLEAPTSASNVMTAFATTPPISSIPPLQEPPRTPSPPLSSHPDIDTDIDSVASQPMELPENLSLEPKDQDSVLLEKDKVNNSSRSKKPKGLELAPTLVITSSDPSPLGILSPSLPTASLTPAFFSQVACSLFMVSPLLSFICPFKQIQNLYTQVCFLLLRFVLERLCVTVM
# Outline: as §1
# [6] = biological target: T3, ETV2 (Homo sapiens, UniProt O00321 1-342)
# T3 sequence: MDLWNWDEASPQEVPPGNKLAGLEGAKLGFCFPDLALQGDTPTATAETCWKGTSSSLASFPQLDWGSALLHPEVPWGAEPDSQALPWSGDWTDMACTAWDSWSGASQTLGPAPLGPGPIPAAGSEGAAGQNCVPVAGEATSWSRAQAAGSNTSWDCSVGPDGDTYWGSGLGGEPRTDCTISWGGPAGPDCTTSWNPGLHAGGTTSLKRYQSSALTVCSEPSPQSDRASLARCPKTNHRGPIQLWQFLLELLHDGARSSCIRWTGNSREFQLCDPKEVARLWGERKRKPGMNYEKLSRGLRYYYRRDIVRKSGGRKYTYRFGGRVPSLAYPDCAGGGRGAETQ
# Outline: as §1
# [7] = biological target: T4, SPDEF (Homo sapiens, UniProt O95238 1-335)
# T4 sequence: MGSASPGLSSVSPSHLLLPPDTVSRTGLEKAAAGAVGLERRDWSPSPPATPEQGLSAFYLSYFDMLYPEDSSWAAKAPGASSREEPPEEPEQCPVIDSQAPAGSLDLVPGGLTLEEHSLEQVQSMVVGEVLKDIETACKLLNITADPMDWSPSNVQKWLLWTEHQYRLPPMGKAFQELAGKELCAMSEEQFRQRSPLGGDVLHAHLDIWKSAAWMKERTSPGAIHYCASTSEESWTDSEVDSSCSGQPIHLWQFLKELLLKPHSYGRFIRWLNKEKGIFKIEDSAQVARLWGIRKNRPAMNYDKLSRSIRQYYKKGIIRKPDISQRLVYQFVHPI
# Outline: as §1
# [8] = biological target: T5, ETV7 (Homo sapiens, UniProt Q9Y603 1-341)
# T5 sequence: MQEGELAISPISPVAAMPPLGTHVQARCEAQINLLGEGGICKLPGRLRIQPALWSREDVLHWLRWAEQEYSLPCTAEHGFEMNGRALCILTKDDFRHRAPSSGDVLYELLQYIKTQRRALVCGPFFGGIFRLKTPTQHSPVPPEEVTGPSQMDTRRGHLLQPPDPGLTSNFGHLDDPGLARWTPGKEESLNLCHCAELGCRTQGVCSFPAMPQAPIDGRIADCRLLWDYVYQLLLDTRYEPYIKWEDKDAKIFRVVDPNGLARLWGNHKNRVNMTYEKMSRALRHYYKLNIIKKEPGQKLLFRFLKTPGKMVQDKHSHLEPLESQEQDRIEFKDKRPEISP
# Outline: as §1
# [9] = biological target: T6, ETV3 (Homo sapiens, UniProt P41162-2 1-143)
# T6 sequence: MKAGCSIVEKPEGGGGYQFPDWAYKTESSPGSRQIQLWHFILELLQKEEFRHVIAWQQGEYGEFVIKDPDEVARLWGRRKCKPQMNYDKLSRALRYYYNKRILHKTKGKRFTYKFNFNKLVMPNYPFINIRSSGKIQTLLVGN
# Outline: as §1
# [10] = biological target: T7, EHF (Homo sapiens, UniProt Q9NZC4 1-300)
# T7 sequence: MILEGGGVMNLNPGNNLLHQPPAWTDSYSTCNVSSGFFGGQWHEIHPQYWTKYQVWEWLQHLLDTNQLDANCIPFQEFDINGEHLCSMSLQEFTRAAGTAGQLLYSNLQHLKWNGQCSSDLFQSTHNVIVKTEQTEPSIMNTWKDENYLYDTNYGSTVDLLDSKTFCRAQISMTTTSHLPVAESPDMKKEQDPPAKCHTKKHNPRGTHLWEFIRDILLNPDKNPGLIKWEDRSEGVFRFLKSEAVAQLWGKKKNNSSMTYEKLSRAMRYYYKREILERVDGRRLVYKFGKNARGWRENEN
# Outline: as §1
# [11] = biological target: T8, ELK3 (Homo sapiens, UniProt P41970 1-407)
# T8 sequence: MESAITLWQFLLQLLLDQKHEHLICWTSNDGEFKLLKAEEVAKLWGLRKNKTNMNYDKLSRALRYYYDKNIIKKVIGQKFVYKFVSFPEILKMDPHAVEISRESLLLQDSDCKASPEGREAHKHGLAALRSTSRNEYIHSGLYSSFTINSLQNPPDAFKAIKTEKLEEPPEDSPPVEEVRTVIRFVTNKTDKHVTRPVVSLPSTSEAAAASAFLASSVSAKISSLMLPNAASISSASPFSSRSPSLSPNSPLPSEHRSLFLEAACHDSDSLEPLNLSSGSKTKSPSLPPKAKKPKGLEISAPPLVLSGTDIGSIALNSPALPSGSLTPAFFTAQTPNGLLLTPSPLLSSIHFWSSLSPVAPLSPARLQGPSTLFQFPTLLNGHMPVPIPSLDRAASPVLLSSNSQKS
# Outline: as §1
# [12] = biological target: T9, ERG (Homo sapiens, UniProt P11308 1-479)
# T9 sequence: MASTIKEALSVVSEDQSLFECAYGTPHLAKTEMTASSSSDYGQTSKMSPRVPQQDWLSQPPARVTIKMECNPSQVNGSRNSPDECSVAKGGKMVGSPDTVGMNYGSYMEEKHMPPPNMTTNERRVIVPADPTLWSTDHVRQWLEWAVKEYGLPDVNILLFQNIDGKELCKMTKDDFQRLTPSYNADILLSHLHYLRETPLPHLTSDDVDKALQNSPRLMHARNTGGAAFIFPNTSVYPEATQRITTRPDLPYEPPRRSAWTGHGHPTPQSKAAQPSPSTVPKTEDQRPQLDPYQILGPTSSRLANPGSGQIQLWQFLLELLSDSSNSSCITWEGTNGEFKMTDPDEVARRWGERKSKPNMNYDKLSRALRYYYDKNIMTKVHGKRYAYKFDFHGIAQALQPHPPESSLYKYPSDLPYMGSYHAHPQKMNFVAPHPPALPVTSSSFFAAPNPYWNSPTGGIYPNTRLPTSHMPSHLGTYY
# Outline: as §1
# [13] = biological target: T10, ERF (Homo sapiens, UniProt P50548 1-548)
# T10 sequence: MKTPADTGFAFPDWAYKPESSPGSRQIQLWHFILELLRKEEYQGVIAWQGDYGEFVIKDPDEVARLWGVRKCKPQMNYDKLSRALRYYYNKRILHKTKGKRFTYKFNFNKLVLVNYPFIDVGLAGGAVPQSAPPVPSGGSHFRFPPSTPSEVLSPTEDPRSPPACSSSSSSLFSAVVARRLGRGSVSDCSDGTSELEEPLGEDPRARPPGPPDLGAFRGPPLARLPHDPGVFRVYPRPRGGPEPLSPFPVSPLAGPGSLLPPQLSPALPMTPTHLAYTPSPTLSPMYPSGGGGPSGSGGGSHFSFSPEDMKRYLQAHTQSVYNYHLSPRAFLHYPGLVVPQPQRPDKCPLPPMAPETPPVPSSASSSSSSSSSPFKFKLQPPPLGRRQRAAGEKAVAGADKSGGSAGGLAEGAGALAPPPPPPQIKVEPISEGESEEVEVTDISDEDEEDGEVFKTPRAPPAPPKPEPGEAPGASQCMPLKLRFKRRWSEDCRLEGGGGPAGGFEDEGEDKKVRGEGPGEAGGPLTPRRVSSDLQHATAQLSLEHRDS
# Outline: as §1
sequence,measurement,setting,value
ATAGAC,binding signal,[1],"1.04 fold enrichment (6-mer frequency, TF over GST control)"
same,binding signal,[2],"1.03 fold enrichment (6-mer frequency, TF over GST control)"
same,binding signal,[3],"1.02 fold enrichment (6-mer frequency, TF over GST control)"
same,binding signal,[4],"1.01 fold enrichment (6-mer frequency, TF over GST control)"
same,binding signal,[5],"1.02 fold enrichment (6-mer frequency, TF over GST control)"
same,binding signal,[6],"1.08 fold enrichment (6-mer frequency, TF over GST control)"
same,binding signal,[7],"1.01 fold enrichment (6-mer frequency, TF over GST control)"
same,binding signal,[8],"1.1 fold enrichment (6-mer frequency, TF over GST control)"
same,binding signal,[9],"1.02 fold enrichment (6-mer frequency, TF over GST control)"
GCATAC,binding signal,[1],"1.01 fold enrichment (6-mer frequency, TF over GST control)"
same,binding signal,[10],"1.01 fold enrichment (6-mer frequency, TF over GST control)"
same,binding signal,[11],"1.05 fold enrichment (6-mer frequency, TF over GST control)"
same,binding signal,[4],"1.01 fold enrichment (6-mer frequency, TF over GST control)"
same,binding signal,[8],"1 fold enrichment (6-mer frequency, TF over GST control)"
GCCATT,binding signal,[12],"1.01 fold enrichment (6-mer frequency, TF over GST control)"
same,binding signal,[3],"1.03 fold enrichment (6-mer frequency, TF over GST control)"
same,binding signal,[4],"1.02 fold enrichment (6-mer frequency, TF over GST control)"
same,binding signal,[5],"1.07 fold enrichment (6-mer frequency, TF over GST control)"
same,binding signal,[13],"1.03 fold enrichment (6-mer frequency, TF over GST control)"
